The structures appear in SMILES notation. Hit rate of the full screen: of about 15,000 compounds, about 60 (0.4%) were called active. The sample as a whole holds a higher share of actives than the screen did. A number with no mark means an inactive call. Rule as the data show it: active = activation above about 2.2%; inactive = the rest.

This test can be described thus: activates NOTCH signaling in reporter cells (AID 434982). As to conditions: NOTCH signaling luciferase reporter cells, luminescence; at 2.5 µM; hits give high values.
Regarding `O=C1/C(=C\c2ccc3c(c2)OCO3)N2CCC1CC2`, the activation was 3.83% (active).

As to `CN(C)CC1CCCCC1=O` (stereo not given), the activation was 0.24%.

Take `N#CCN1CCN(c2cccc(Cl)c2)CC1`: the activation is 0.33%.

`CNC(=O)O/N=C(\N)Cc1csc2ccc(Cl)cc12`: the activation is 0.88%.

As to `Cc1ccc(Oc2c(C)nc(-c3ccccc3)nc2OC(=O)N(C)C)cc1`, the activation is 0.1%.
